Experimental data published in PubChem BioAssay (NCI).
About 79,000 compounds went through this panel and 15% of them were active in at least one assay; those are over-represented in the sample as a whole. Values without a mark were called inactive. Active and inactive are the calls of the source. Cut-off read from the data, not from the text of the source: active = growth inhibition above about 70%; inactive = the rest.

test: NCI Yeast Anticancer Drug Screen. Data for the sgs1 strain (AID 173);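 note: 0% = growth of vehicle-only control cultures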; details: S. cerevisiae sgs1 mutant, at 1.2 µM, hits give high values
Method in brief: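 Screen format: yeast with repair or checkpoint alterations, compound exposure, growth read relative to vehicle.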

SMILES	growth inhibition [%]
CCC/C(Cl)=N\OC(=O)Nc1cccc(C(F)(F)F)c1	50
[O-][n+]1c2ccc(O)cc2nc2ccc(Cl)cc21	4
Clc1ccccc1C1OC1c1ccccc1Cl (stereo not drawn)	-78
c1ccc2c(c1)c1ncccc1c1nccnc21	-12
CC(=O)Nc1ccc2c(c1)C(=Nc1ccc(C(=O)O)cc1)c1ccccc1-2	-1
COc1ccc(OC)c2cc3ccccc3cc12	-12
COc1cc(C2c3cc4c(cc3OC(NNc3ccccc3)C2C)OCO4)cc(OC)c1OC (stereo not drawn)	29
O=C1c2cc([N+](=O)[O-])ccc2-c2cccc(F)c21	3
CCCCCCCCCCCC(=O)N(C)C	-18
CCCCCCCCCCCC1=C(O)C(=O)C=C(O)C1=O	-19
Cc1ccc(CSC(N)=Nc2ccccc2)cc1C	6
CCCCCCCCCCC1CCC(=O)O1 (stereo not drawn)	-1
O=[N+]([O-])c1cc(CCl)ccc1CCl	11
Nc1ccc2c(c1)C(=O)c1cccc(N)c1C2=O	-4
CCCCCCCCCCNC(=O)OCC	-1
CC1=C(C)Cc2c(O)ccc(O)c2C1	-21
COc1ccc2c(c1)C(=O)c1ccccc1C2	-3
CCC(=O)OCCn1c2nc(=O)[nH]c(=O)c-2nc2cc(C)c(C)cc21	-15
O=C(OCCN1CCCCCC1)C(c1ccsc1)C1CCCCC1 (stereo not drawn)	17
Oc1c(Br)cc(Br)cc1C1CCCCC1	-25

SMILES	growth inhibition [%]
CC1(C)[C@@H]2CC[C@]1(C)[C@H](OC(=O)CSC#N)C2	9
S=C(N/N=C(/c1ccccc1)c1ccccn1)N1CCCCCC1	4
Cc1ccc2[nH]c3c(C)c4cc[n+](C)cc4c(C)c3c2c1	1
CNC(=O)OCc1c(COC(=O)NC)c(-c2ccc(-c3ccccc3)cc2)n(C)c1C	-26
COc1ccccc1/C=C1\Sc2scc(-c3cccc([N+](=O)[O-])c3)[n+]2C1=O	34
O=[N+]([O-])c1ccc2c(c1)C(N1CCN(CCO)CC1)Cc1ccc(F)cc1S2 (stereo not drawn)	-1
Cc1ccc(CCC2=CCCc3c2ccc2ccccc32)cc1	-5
O=[N+]([O-])c1cccc2nccc(NCCCO)c12	8
Cc1ccc(-n2cc(-c3ccc(Cl)cc3)c(C#N)c2N)cc1	-2
Cc1ccc(S/N=C\c2ccccc2O)cc1	3
O=C(O)C1OC1(c1cccc(Cl)c1)c1ccccc1Cl (stereo not drawn)	-13
NC(=S)N/N=C\c1nccc2ccccc12	-3
Clc1cccc(C(Nc2nncs2)Nc2nncs2)c1Cl	-1
O=C(OCC=C1CCCC1)c1cc([N+](=O)[O-])cc([N+](=O)[O-])c1	-1
O=C(Nc1ccccc1)C(=O)C(C(=O)c1ccccc1)C(c1ccccc1)c1ccccc1 (stereo not drawn)	2
N#CN1C2CCC1CC(=O)C2	-17
COc1ccccc1C(=O)OCC1CCCN2CCCCC12 (stereo not drawn)	10
CCNc1nnc(CSc2nc(-c3ccccc3)c(-c3ccccc3)[nH]2)s1	23
O=C1c2ccccc2-c2n[nH]c3cccc1c23	-39

same assay, conditions: S. cerevisiae sgs1 mutant, at 3.7 µM, hits give high values

SMILES	growth inhibition
CCC/C(Cl)=N\OC(=O)Nc1cccc(C(F)(F)F)c1	62%
[O-][n+]1c2ccc(O)cc2nc2ccc(Cl)cc21	10%
Clc1ccccc1C1OC1c1ccccc1Cl (stereo not drawn)	-72%
c1ccc2c(c1)c1ncccc1c1nccnc21	-14%
CC(=O)Nc1ccc2c(c1)C(=Nc1ccc(C(=O)O)cc1)c1ccccc1-2	2%
COc1ccc(OC)c2cc3ccccc3cc12	-12%
COc1cc(C2c3cc4c(cc3OC(NNc3ccccc3)C2C)OCO4)cc(OC)c1OC (stereo not drawn)	37%
O=C1c2cc([N+](=O)[O-])ccc2-c2cccc(F)c21	10%
CCCCCCCCCCCC(=O)N(C)C	-8%
CCCCCCCCCCCC1=C(O)C(=O)C=C(O)C1=O	-11%
Cc1ccc(CSC(N)=Nc2ccccc2)cc1C	0%
CCCCCCCCCCC1CCC(=O)O1 (stereo not drawn)	1%
O=[N+]([O-])c1cc(CCl)ccc1CCl	28%
Nc1ccc2c(c1)C(=O)c1cccc(N)c1C2=O	3%
CCCCCCCCCCNC(=O)OCC	-1%
CC1=C(C)Cc2c(O)ccc(O)c2C1	-5%
COc1ccc2c(c1)C(=O)c1ccccc1C2	-4%
CCC(=O)OCCn1c2nc(=O)[nH]c(=O)c-2nc2cc(C)c(C)cc21	-7%
O=C(OCCN1CCCCCC1)C(c1ccsc1)C1CCCCC1 (stereo not drawn)	29%
Oc1c(Br)cc(Br)cc1C1CCCCC1	-16%

SMILES	growth inhibition
CC1(C)[C@@H]2CC[C@]1(C)[C@H](OC(=O)CSC#N)C2	23%
S=C(N/N=C(/c1ccccc1)c1ccccn1)N1CCCCCC1	10%
Cc1ccc2[nH]c3c(C)c4cc[n+](C)cc4c(C)c3c2c1	-21%
CNC(=O)OCc1c(COC(=O)NC)c(-c2ccc(-c3ccccc3)cc2)n(C)c1C	-25%
COc1ccccc1/C=C1\Sc2scc(-c3cccc([N+](=O)[O-])c3)[n+]2C1=O	89% (active)
O=[N+]([O-])c1ccc2c(c1)C(N1CCN(CCO)CC1)Cc1ccc(F)cc1S2 (stereo not drawn)	-1%
Cc1ccc(CCC2=CCCc3c2ccc2ccccc32)cc1	-4%
O=[N+]([O-])c1cccc2nccc(NCCCO)c12	38%
Cc1ccc(-n2cc(-c3ccc(Cl)cc3)c(C#N)c2N)cc1	0%
Cc1ccc(S/N=C\c2ccccc2O)cc1	7%
O=C(O)C1OC1(c1cccc(Cl)c1)c1ccccc1Cl (stereo not drawn)	-5%
NC(=S)N/N=C\c1nccc2ccccc12	6%
Clc1cccc(C(Nc2nncs2)Nc2nncs2)c1Cl	3%
O=C(OCC=C1CCCC1)c1cc([N+](=O)[O-])cc([N+](=O)[O-])c1	4%
O=C(Nc1ccccc1)C(=O)C(C(=O)c1ccccc1)C(c1ccccc1)c1ccccc1 (stereo not drawn)	3%
N#CN1C2CCC1CC(=O)C2	-20%
COc1ccccc1C(=O)OCC1CCCN2CCCCC12 (stereo not drawn)	-15%
CCNc1nnc(CSc2nc(-c3ccccc3)c(-c3ccccc3)[nH]2)s1	18%
O=C1c2ccccc2-c2n[nH]c3cccc1c23	-16%
